HCV inh: blocks hepatitis C virus | Potency, µM (series often up to 41.8 µM), hits mostly inhibitors | Huh7.5.1 HCVcc-Cre infection, luciferase reporter, 44 h | AID 651820 | 3.4% of 340,000 active
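Cells (1,000/well) were plated 4 h before compound, then infected with HCVcc-Cre virus (~0.5 moi). After 44 h further culture, infection was read as luciferase luminescence following a 15 min substrate incubation at room temperature.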
Pf growth 96h: inhibits malaria parasite growth, 96 h; Potency, µM (top dose mostly 28.7 µM), actives largely listed as inhibitors; P. falciparum luciferase reporter growth, 96 h; 6.9% of 320,000 active; AID 504834
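Plates of compound plus infected erythrocytes (2% hematocrit, 0.05% parasitemia final) incubate 96 hours, 37 C, 5% CO2. Detection reagent added; reduced luminescence from the parasites' luciferase reporter flags inhibition.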
HCMV antiviral: human cytomegalovirus inhibition; HFF cells, HCMV-luciferase reporter, 72 h; active compounds read low; activity change, negative = inhibition, % at 57.5 µM; 4.5% of 410,000 active; AID 1259415; in the data active = activity change below about -60%; inconclusive = no clear call, values can overlap the other calls; inactive = above about -39%
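Two compound doses tested in HFFs infected with HCMV-luciferase, MOI 1 PFU/cell, 72 h at 37C. Lysate luminescence read with OneGlo; data normalized against buffer-only and 10uM Salinomycin inhibitor controls.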
Pf growth 48h: P. falciparum growth inhibition at 48 hours (one generation); P. falciparum luciferase growth in erythrocytes, 48 h; Potency, µM (titrated, usually from 28.7 µM), hits mostly inhibitors; 5.9% of 310,000 active; AID 504832
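Compounds are pin-transferred into medium, infected erythrocytes (2% hematocrit, 0.1% parasitemia final) are added, and plates sit one parasite generation at 37 C in 5% CO2. Detection reagent is then added and luminescence measured.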
Hits are given with their value; n = inactive; u = inconclusive; x = no result shown; [ ] = dose if it differs, or a comment. Only some compounds are listed: those with a hit (about 13% of all), similar ones and a draw of the others. Unless noted, calls follow the shape of the dose curve; as a rule, active = well fitted inhibition curve with a large enough effect; inconclusive = small, poorly fitted or top-dose-only effect, or another doubt; inactive = no such curve, though single readings can be large or run the other way.

SMILES	HCV inh	Pf growth 96h	HCMV antiviral	Pf growth 48h
COc1ccccc1CC(=O)N(Cc1ccccc1)c1ccc(C)cc1	u	9.3µM	n	u
CCOC(=O)C1=NN(c2ccc(C)cc2)C2(S1)SC(C(C)=O)=C(C)N2c1ccccc1 (stereo unspecified)	14µM	u	n	u
Cc1ccc(S(=O)(=O)CC2CSc3nc(N)cc(=O)n32)cc1 (stereo unspecified)	n	u	n	n
CCCOP(=O)(OCCC)C(Nc1cccc(C(F)(F)F)c1)c1ccc(C)cc1 (stereo unspecified)	u	11.7µM	n	u
Cc1ccc(-c2nn(-c3cc(Cl)ccc3[N+](=O)[O-])c(=O)c3ccccc23)cc1	u	12µM	u	u
CCOCCCNC(=O)C1(O)c2ccccc2NC(=O)N1c1ccc(Cl)c(Cl)c1 (stereo unspecified)	n	u	n	n
Cc1ccc2[nH]c(C(=O)N/N=C/c3ccccc3C(=O)O)c(-c3ccccc3)c2c1	n	0.74µM	n	n[0.00184 µM]
COc1ccc(NC(=O)Nc2ccc(OC)cc2)cc1	n	n	n	x
Cc1ccc(-n2ncc3c(N4CCN(Cc5ccccc5)CC4)ncnc32)cc1Cl	x	x	n	x
CCN(Cc1ccccc1)C(=O)Cn1c(=O)n(-c2ccc(C)c(C)c2)c(=O)c2c(C)c(C)sc21	x	x	n	x
CCCOc1ccc(C(=O)NNC(=S)NC(=O)c2ccccc2)cc1	u	3.3µM	-86	10µM
N#Cc1c(-n2ncnc2-c2ccc(Br)cc2)sc2c1CCCCC2	x	x	n	x
Cc1nonc1NC(=O)c1ccc(Cl)c(S(=O)(=O)N2CCCCC2)c1	n	2.6µM	n	n
Cc1ccc(-n2cc(CN3CCNC(=O)CC3)c(-c3cccc(C)c3)n2)cc1	n	n	n	u
Cc1ccc(N2C(=O)CC(N(CCc3ccccc3)C(=S)Nc3ccc(N(C)C)cc3)C2=O)cc1 (stereo unspecified)	n	u	n	12µM
CCCC(=O)c1cc(F)c(N2CCOCC2)cc1C	n	1.3µM	n	n
CCOC(=O)C1=C(C)N=c2s/c(=C\c3ccc(OCC(=O)O)cc3)c(=O)n2C1c1ccc(OC(C)C)cc1 (stereo unspecified)	n	0.41µM	n	u
COCC(=O)NCc1nc2cccnc2n1Cc1ccc(F)cc1	x	x	n	x
COc1ccc(-c2cn3nc(N4CCCC(C(=O)NCc5ccccc5C)C4)sc3n2)cc1 (stereo unspecified)	x	x	n	x
S=C(N/N=C/c1cccs1)NC1CC2CCC1C2 (stereo unspecified)	n	10µM	n	u
CC(C)c1ccc(S(=O)(=O)N2CCC(n3c(C(F)(F)F)nc4cccnc43)CC2)cc1	x	x	n	x
O=C(CN1CCCCCCC1)Nc1ccc(Cl)cc1Cl	n	n	n	n
CN1CCN(C(=O)C2CCN(S(=O)(=O)c3ccc4c(c3)oc(=O)n4C)CC2)CC1	n	n	n	n
CC1C(=O)N2CCCc3cc(S(=O)(=O)Nc4ccc(Br)cc4F)cc1c32 (stereo unspecified)	x	x	n	x
CCn1cc(C(=O)O)c(=O)c2cc(F)c(N3CCN(C(=O)Nc4ccccc4)CC3)cc21	n	n	-84	0.47µM
SMILES	HCV inh	Pf growth 96h	HCMV antiviral	Pf growth 48h
COc1cc2c(cc1OC)n(CC(=O)c1cccc(Cl)c1)c(=O)n1nc(CCn3nc(C)cc3C)nc21	x	x	n	x
O=C(C1CCC(Cn2c(=O)c3sccc3n(Cc3ccccc3)c2=O)CC1)N1CCCCC1 (stereo unspecified)	x	x	n	x
COC(=O)c1nc(-c2ccc3c(n2)C(=O)C(N)=C(OC)C3=O)c(N)c(-c2ccc(OC)c(OC)c2O)c1C	2.2µM	u	u	0.093µM
OCCn1cnc2c(SCc3ccccc3)ncnc21	n	x	n	x
O=C(Cn1c(=O)n(Cc2ccc3c(c2)OCO3)c(=O)c2oc3ccccc3c21)Nc1ccccc1	x	x	n	x
CCOC(=O)c1c(C=O)c(C)n(Cc2ccc(C)cc2)c1C	3.16µM	u	n	x
Cc1ccc(-n2nc3c(=O)n(CCCC(=O)N4CCCCC4)nc(C)c3c2C)cc1	n	u	n	9.3µM
CCOC(=O)N1CCN(c2nc(-c3ccc(OC)cc3)no2)CC1	12.6µM	n	u	n
C=C(Cl)COc1ccc2c(CCCC)cc(=O)oc2c1	u	x	n	n
Cc1ccc(S(=O)(=O)N2CCC(=O)N([C@H](COCc3ccc(C(F)(F)F)cc3)Cc3ccccc3)CC2)cc1	x	x	n	x
Cc1ccc(C(=O)OCC(=O)c2c[nH]c3ccccc23)cc1S(=O)(=O)N1CCCCC1	32µM	u	n	u
CCOC(=O)[C@]12Cc3cc(OC)ccc3[C@H]1N(Cc1ccccc1)C(=O)c1cc(F)c(F)cc12	n[8.37 µM]	x	n	x
COc1cc2c(cc1OC)C(=O)N1[C@H]3c4cc(C)ccc4OC[C@@H]3[C@H](c3ccccc3)[C@]1(C)C(=O)N2	u	x	n	x
O=C(COc1ccccc1N1C(=O)c2ccccc2C1=O)c1ccc(Cl)cc1	n	n	n	u
COc1ccc(N2CCN(C(=O)C3CCN(S(=O)(=O)c4ccc5c(c4)CC(C)N5C(=O)C4CC4)CC3)CC2)cc1 (stereo unspecified)	x	x	n	x
Cc1c(C=O)c(C=O)c(C)n1Cc1ccccc1	u	5.22µM	-80.7	x
CSc1ccc(C2C(C#N)=C(N)N(c3ccccc3)C3=C2C(=O)CCC3)cc1 (stereo unspecified)	n	n	n	13µM
COc1cccc(C(=O)/C=C/Nc2ccc(S(=O)(=O)Nc3ccc(C(C)=O)cc3)cc2)c1	n	13µM	n	10µM
